Assay outcomes as filed in PubChem BioAssay.
In the library only some 12% were active in any assay of this set; here they are far more common.
SARS PLP yeast = inhibitors of SARS-CoV papain-like protease in yeast | S. cerevisiae expressing SARS-CoV PLpro, growth rescue | Potency, µM (series often up to 32.9 µM), for the others: at the highest dose activity, positive = growth rescue, hits mostly activators | hit rate 0.19% among 330,000 | AID 485353; calls by dose curve; further: 0% is about no effect; nearly all actives have a fitted effect of over 55% in size
AMA1-RON2 inh = inhibitors of Plasmodium falciparum AMA1-RON2 interaction; AlphaScreen AMA1-biotinylated RON2 peptide binding; Potency, µM (series often up to 58.2 µM), without a hit: at the top dose activity change, negative = inhibition, usual class: inhibitors; hit rate 0.2% among 360,000;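 further: 0% = vehicle wells and -100% = peptide control; nearly all actives have a fitted effect of over 45% in size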
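AMA1 (3D7) with his tag at 25 nM final met compounds first, then biotinylated RON2 peptide at 25 nM; detection used donor plus acceptor beads, 10 µg/mL apiece, read by AlphaScreen after 30 min at room temperature.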
Pf growth 48h = P. falciparum growth inhibition at 48 hours (one generation); P. falciparum luciferase growth in erythrocytes, 48 h; Potency, µM (top dose mostly 28.7 µM), inactives show top-dose activity change, negative = inhibition, actives largely listed as inhibitors; hit rate 5.9% among 310,000; AID 504832; further: on the % scale 0 is the no-effect control and ±100 the full control effect
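A one-generation exposure of luciferase-tagged malaria parasites in RPMI 1640/Albumax erythrocyte culture, 37 C and 5% CO2. Inhibition is inferred from decreased luminescence after adding detection reagent.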
Pf growth 96h = P. falciparum growth inhibition at 96 hours. hit rate 6.9% among 320,000. P. falciparum luciferase reporter growth, 96 h. Potency, µM (series often up to 28.7 µM), for inactives: at the top dose activity change, negative = inhibition, actives largely listed as inhibitors; further: on the % scale 0 is the no-effect control and ±100 the full control effect
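Two-generation exposure (96 h) targets delayed-death phenotype. Reporter parasites carrying integrated firefly luciferase, in red cells at 2% hematocrit and 0.05% parasitemia final, kept at 37 C, 5% CO2; luminescence loss indicates inhibition.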
NS1 inh = inhibitors of influenza NS1 protein function | hit rate 0.4% among 270,000 | Potency, µM (highest dose often 46.1 µM), for inactives: top-dose activity, positive = more growth; calls by dose curve; further: actives are rising curves; nearly all actives have a fitted effect of over 50% in size
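Recovery from NS1-induced slow growth read by OD600 in budding yeast switched to galactose assay medium (pH 6.0, -URA) at 1:100 dilution. Compound 23 nl per well; the matching strain lacking NS1 serves as control.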
HCV inh = HCV inhibition; Huh7.5.1 HCVcc-Cre infection, luciferase reporter, 44 h; hit rate 3.4% among 340,000; AID 651820; Potency, µM (doses to about 41.8 µM), for the others: at the top dose activity change, negative = inhibition, usual class: inhibitors; further: on the % scale 0 is the no-effect control and ±100 the full control effect
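HCVcc-Cre virus at an moi near 0.5 was added right after compound to cells cultured 4 h from seeding (1,000 cells/well). Luciferase activity was determined 44 h later, 15 min after substrate addition at RT.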
* = called active by the depositor; ? = inconclusive; . = no result shown; [ ] = remark or other dose. Unless noted, the call rests on the fitted dose curve; in most records, active means well fitted curve in the direction sought with a large enough effect; inconclusive means small, poorly fitted or top-dose-only effect, or another doubt; inactive means no such curve, though single readings can be large; an effect the other way counts as inactive or inconclusive. Potency means the concentration at half of the fitted maximal effect.

SMILES	SARS PLP yeast	AMA1-RON2 inh	Pf growth 48h	Pf growth 96h	NS1 inh	HCV inh
O=C1CSC(c2nn(-c3ccccc3)cc2-c2cc3ccccc3oc2=O)N1Cc1ccco1 (stereo not given)	8%	-19%	?	?	5%	?
O=C1CN(C(=O)COC(=O)c2ccccc2NC(=O)c2ccco2)c2ccccc2N1	?	-3%	-10%	13µM*	-1%	4%
CC1CN(C(=O)c2ccc(N3CCCCC3)c([N+](=O)[O-])c2)CC(C)O1 (stereo not given)	-6%	-19%	-4%	-21%	-6%	19%
COC(=O)c1cc(OC)c(OC)cc1NC(=O)c1ccc(C)o1	20%	-4%	.	5.2µM*	-2%	?
COc1ccc(C2(OC)Oc3cc(OC)ccc3C(=O)C2(O)OC)cc1 (stereo not given)	.	-12%	.	.	.	?
CCn1c(=O)c(C(=O)CN2CCN(S(=O)(=O)c3ccccc3)CC2)c(N)n(Cc2ccccc2)c1=O	1%	13%	-12%	?	.	2%
COc1cccc(C(C(=O)NC2CCCC2)N(C(=O)c2ccco2)c2ccc(-n3cnnn3)c(C)c2)c1OC (stereo not given)	0%	-4%	9.3µM*	34%	-6%	1%
O=C(/C=C/c1ccccc1)N(Cc1ccc(Cl)cc1)C1CCS(=O)(=O)C1 (stereo not given)	0%	6%	?	?	-6%	-1%
COc1ccc(C(C(=O)NCc2ccccc2)N(C(=O)c2snc(C(N)=O)c2N)C2CCCC2)cc1 (stereo not given)	1%	-3%	15µM*	67%	4%	-8%
COc1ccc(C(C)=O)cc1COC(=O)c1cc2ccccc2cc1O	2%	-15%	-15%	-20%	8%	-22%
Nc1ccc(S(=O)(=O)Nc2ccccc2)cc1	.	.	-8%	-1%	.	.
CCOC(=O)c1c(NC(=O)Cn2cnc([N+](=O)[O-])n2)sc(C)c1C	-9%	-4%	-9%	119%	.	-28%
CCOc1cc([N+](=O)[O-])cc(/C=N/NC(=O)c2c(-c3ccccc3)noc2C)c1O	?	-36%	18%	13µM*	-6%	2%
CCCCN(C)C(=O)c1sc2ncn(CC)c(=O)c2c1C	.	1%	7%	10µM*	0%	-13%
COC(=O)c1ccc(CS(=O)(=O)c2ccc(F)cc2)o1	-4%	0%	-5%	5.2µM*	2%	6%
Cc1ccc(NC(=O)OC(C)N2CCCCC2)cc1NC(=O)OC(C)N1CCCCC1 (stereo not given)	.	0%	.	.	.	25µM*
CC(C)CC1C(=O)N(Cc2cn(CCC3OCCCO3)nn2)CCS(=O)(=O)N1Cc1ccc(-c2ccc(Cl)nc2)cc1 (stereo not given)	.	-8%	.	.	.	.
O=C1CCCN1CCCNS(=O)(=O)c1ccc(F)cc1F	1%	-3%	7%	18%	7%	18%
COc1ccc2nc(NC(=O)C3CCN(S(=O)(=O)c4cccs4)CC3)sc2c1	-3%	-8%	13µM*	.	19%	10µM*
Cn1c(N)c(C(=O)COC(=O)c2ccccc2C(=O)c2ccc(Cl)c([N+](=O)[O-])c2)c(=O)n(C)c1=O	1%	-3%	.	.	.	11µM*
O=C(Cc1ccccc1)N/N=C/c1ccc([N+](=O)[O-])s1	-41%	-10%	7.4µM*	8.3µM*	-38%	11µM*
Cc1cc(NC(=O)C(C)SCC(=O)Nc2ccccc2C(C)(C)C)no1 (stereo not given)	14%	15%	13µM*	15µM*	.	-5%
CCOC(=O)N1CCN(S(=O)(=O)c2ccc(C(=O)N(CCCN(C)C)c3nc4c(C)c(C)ccc4s3)cc2)CC1	-7%	?	?	?	.	?
COc1ccc(-c2cc(C(F)F)n3ncc(C(=O)N4CCc5ccccc54)c3n2)cc1	1%	17%	?	1%	6%	?
CC(C)Sc1nc2c(c(=O)n(C)c(=O)n2C)n1C	17%	8%	13%	0%	-5%	19%
SMILES	SARS PLP yeast	AMA1-RON2 inh	Pf growth 48h	Pf growth 96h	NS1 inh	HCV inh
CCN(CC)S(=O)(=O)c1ccc(N2CCOCC2)c(NC(=O)Cc2ccccc2)c1	14%	3%	?	?	-22%	7%
CNc1nc(NC#N)nc(SC)n1	1%	-9%	7%	27%	-2%	5%
CSc1ccc(CN2CCN(C(=O)Cc3ccccc3)CC2)cc1	.	?	.	.	.	-3%
COc1ccc(-c2cc(C(F)(F)F)n3nc(C(=O)NCc4ccco4)cc3n2)cc1	5%	5%	9.3µM*	?	-10%	?
COc1cc(CNCCc2c[nH]c3ccccc23)cc(Cl)c1OCC(N)=O	5%	-30%	?	-13%	3%	?
CCn1ccnc1[C@@H]1C[C@H]2CN(c3ccccc3OC)C(=O)[C@]23CCCN13	-1%	1%	12%	-10%	-1%	-1%
COc1ccc2[nH]c(C)c(C(=O)CN3CCN(C/C=C/c4ccccc4)CC3)c2c1	-1%	-11%	?	8.3µM*	4%	?
O=C(NCCCc1ccccc1)c1ccc(CS(=O)Cc2ccc(Cl)cc2)o1 (stereo not given)	-3%	-1%	21%	?	3%	?
COc1cc2c(cc1NC(=O)c1cccc(Br)c1)CCCC2	-28%	22%	6%	?	-10%	7.1µM*
CCn1c(SCC(=O)N2CC(C)OC(C)C2)nc2c([nH]c3ccccc32)c1=O (stereo not given)	1%	-9%	6.6µM*	?	12%	-11%
COc1ccc(C(=O)Nc2ncc3c(n2)CC(C)CC3=O)cc1 (stereo not given)	-5%	24%	3%	-14%	3%	8%
COc1ccc(OCC(=O)N2CCCC(Nc3ccc(C)c(C)c3)C2)cc1 (stereo not given)	.	5%	.	.	.	.
CCCNC(=O)c1ccc2nc(-c3ccccc3)c(-c3ccccc3)nc2c1	-2%	1%	5.2µM*	?	-6%	?
NNC(=O)c1ccc[n+](CCc2ccccc2)c1	.	.	.	.	1%	.
O=C(NCC(F)(F)F)Nc1cccnc1	-14%	29%	-19%	15µM*	3%	2%
O=C(N/N=C\c1c(O)ccc2ccccc12)c1ccc(S(=O)(=O)N2CCCCC2)cc1	4µM*	18%	1.5µM*	85%	25%	5µM*
O=C(c1ccccc1)N1CCC(c2nc(-c3ccc(S(=O)(=O)N4CCOCC4)cc3)no2)CC1	3%	-3%	?	?	-8%	-27%
COc1cc2c(c(OC)c1OC)-c1c(cc(OC)c(OC)c1OC)C[C@H](C)[C@H](C)C2	-3%	1%	?	?	-11%	21%[8.37 µM]
Fc1ccc(-c2csc(/C=C/c3ccc4c(c3)OCO4)n2)cc1	-18%	-7%	39%	25%	-3%	7%
